Measured values published in the supplement of paper PMC3334620.
In all, about 33,000 sequences were measured (“E-score (-0.5 to 0.5)”: median about -0.012, highest 2% from about 0.27 on). The entries come from a sample that favours the highest values as a whole.

molecular target: T1, Vhr1 (UniProt P40522); experiment: PBM E-score (8-mer binding enrichment) (E-score (-0.5 to 0.5)); higher = stronger / more preferred TF binding; conditions: protein concentration: 200 nM; construct: GST-full length
T1 sequence: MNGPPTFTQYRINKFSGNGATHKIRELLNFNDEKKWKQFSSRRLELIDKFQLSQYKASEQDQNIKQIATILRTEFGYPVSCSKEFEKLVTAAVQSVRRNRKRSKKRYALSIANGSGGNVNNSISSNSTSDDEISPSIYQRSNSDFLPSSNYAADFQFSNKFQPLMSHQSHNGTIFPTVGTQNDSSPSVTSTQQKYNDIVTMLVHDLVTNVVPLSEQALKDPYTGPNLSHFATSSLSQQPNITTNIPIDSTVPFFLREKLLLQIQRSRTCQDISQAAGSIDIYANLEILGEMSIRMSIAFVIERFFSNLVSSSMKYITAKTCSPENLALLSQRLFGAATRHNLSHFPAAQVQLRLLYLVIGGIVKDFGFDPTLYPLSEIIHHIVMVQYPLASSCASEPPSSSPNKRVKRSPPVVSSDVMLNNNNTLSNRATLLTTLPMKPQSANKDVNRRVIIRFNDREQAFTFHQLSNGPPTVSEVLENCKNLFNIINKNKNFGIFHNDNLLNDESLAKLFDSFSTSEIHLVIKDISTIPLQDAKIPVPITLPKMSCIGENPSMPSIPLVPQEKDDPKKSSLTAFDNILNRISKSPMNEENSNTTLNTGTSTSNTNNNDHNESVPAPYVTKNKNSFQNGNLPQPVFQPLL
Experimental: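 Universal 'all 10-mer' protein binding microarrays (Agilent AMADID 015681) probed with GST-tagged S. cerevisiae TFs (full-length or DBD) made by in vitro transcription/translation (PURExpress), about 100-200 nM. Bound TF was detected with fluorescent anti-GST. Each ungapped 8-mer (which stands for itself and its reverse complement) is scored by the PBM enrichment score (E-score), a modified Wilcoxon-Mann-Whitney statistic from -0.5 to +0.5, computed with the Universal PBM Analysis Suite. Scale: above 0.35 generally sequence-specific binding.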

Sequence	PBM E-score
CCGACTAC	0.269
CGAGACTA	0.202
ATGTCAGC	0.072
ATTTTAGC	-0.141
CCCATGGG	0.285
CTACTATC	0.277
ATCCGGAC	-0.192
CGAAGTCA	0.203
ACTATGTA	0.207
ACGACCTA	0.143
ACCTATAG	-0.144
GGAAGAAC	0.0668
GAGTCGCC	0.424
ATCGTCAT	0.134
TATACCCA	0.0126
CCTCACCG	0.113
AATGTGGT	0.115
AGTTAGGC	-0.144
TCGCGCAA	0.0709
AATGTTGA	0.043
CGGTTCAA	0.0706
AGACTAAC	0.0491
GATCATAC	0.114

Sequence	PBM E-score
CTTCGACA	-0.0949
TCCCTGCA	0.0302
AGTTTATG	-0.0791
TATATATA	0.318
GTGGTTCA	0.254
CTTGCCCA	-0.177
AAGTCGCC	-0.0133
AGTCATGC	0.443
CGTCGCGC	0.0614
AAGCGATT	-0.0711
ACCCACCC	0.397
ACCCTACC	0.00399
GATACTGA	0.159
AGTCGACA	0.197
ATACTACG	-0.0642
CCAATGAA	-0.18
AGGAGTAA	0.0927
TTAGTCAA	0.168
CTTAAGTA	-0.199
AATCACGC	0.354
AAAGTTCG	-0.228
ATTACTGC	0.206
ATCCCCAC	0.122

Sequence	PBM E-score
CCGTCACA	-0.0936
CTCATGAC	0.326
ACTCGGAG	0.29
CCATTCAA	0.0103
CATTCGCG	0.279
CACTCCTA	-0.262
GGAAGTCC	-0.212
CCCCCTAC	-0.185
AAATGAAT	-0.0848
CTGATTTA	0.00054
CCGCCCCG	0.365
CGCAATCC	-0.0979
ACAGGGTC	0.133
CGTCGACC	-0.00578
CGATAGGA	0.129
AGTCGCGA	0.305
ACACTTTA	-0.0402
CCGAGTCA	0.451
CATATCGA	0.292
ATGATTAA	0.264
ATTGCTTG	-0.00443
GCCGCGGC	0.237
GAGATTTA	-0.176

Sequence	PBM E-score
CGGATCCA	0.298
AGGGTCGA	0.158
AGCTGACC	0.116
CCTCACCC	0.0394
GGACTACA	0.146
GAGACTTA	-0.164
ATACTCAG	0.274
AACTCATC	0.209
CGTGAGTC	0.428
AACGACGC	-0.0318
GCGGTCAC	-0.00992
AGCCAGTA	0.133
TGAAATAA	-0.158
ATTTTGGG	-0.177
CGTTAGAA	-0.323
AATAGTCG	0.148
ATGCAGTA	0.0873
AATGACTC	0.463
AAGGCTCC	-0.172
ACGGGAGG	-0.13
GCCCACAC	0.069
ACGAAGCA	0.00046
CTCTTGGA	0.0822

Sequence	PBM E-score
TCTGTTCA	0.151
AGCGCAAT	-0.0761
CCAGTCCG	-0.0813
AACTACTC	0.19
CACATGAC	0.272
CACCTACC	-0.125
CTAAGCCA	-0.0787
ATCGCCTA	0.0387
ACTGACAC	0.0369
ACTCATAC	0.284
CCCCCAGC	-0.15
CACAGTCA	0.244
CGACTCAA	0.386
ACGTGACT	0.41
GCAGTCCC	0.106
CGATTCAG	0.12
CCCGATGC	-0.18
ATTCATCC	0.0498
ACTAGTCC	0.133
